Experimental findings from PubChem BioAssay AID449762 (Southern Research Specialized Biocontainment Screening …, 2010) are described below.

The structures appear in SMILES notation. Out of some 330,000 compounds screened, about 1,900 (0.58%) were called active. Roughly 4% stayed inconclusive and do not appear here. The list is a sample of the results. Potency and affinity values are given separately. Unmarked numbers belong to inactive results. No stated cut-off is given here; in the data, inconclusive means inhibition above about 70% without an active follow-up result; inactive means below that.

One may read the inhibition as the relative decrease from the control value, in per cent.

A short description of this experiment: M. tuberculosis growth inhibition, HTS (AID 449762).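 Further: bacterial growth assessed after seven days of incubation.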 The note with it: M. tuberculosis H37Rv growth inhibition, 7H9 media; at 25 µM; stronger effect = higher value.
For the compound `O=C(NCc1ccco1)C1CCCN(c2ncnc3c2nc2n3CCCCC2)C1` (centres undefined), the inhibition was 1.1%. Regarding `O=C(O)C1CCN(S(=O)(=O)c2cccc3nsnc23)CC1`, the inhibition is 0.03%. The same measure for `Cc1c(C(=O)NC(=S)NCC(C)C)oc2ccccc12`: -6.41%. As for `COc1ccc(C2c3ccc4ccccc4c3Oc3ncn(CCO)c(=N)c32)cc1OC` (centres undefined), the figure is 6.98%; as for `COc1ccccc1C1c2ccc3ccccc3c2Oc2ncn(CCCO)c(=N)c21` (centres undefined), 5.41%. `COC(=O)Cn1c(C)nc([N+](=O)[O-])c1Br`: the inhibition was 0.3%. Take `Cc1c(Br)c([N+](=O)[O-])nn1CC(=O)c1ccccc1`: the inhibition was -1.84%. For the compound `Cc1ccc(S(=O)(=O)NC(Cc2ccc(Cl)cc2)C(=O)O)cc1` (centres undefined), the inhibition is 4.83%. As to `COc1ccccc1-c1c(C)oc2c(CN3CCOCC3)c(O)ccc2c1=O`, the inhibition is 0.75%. As for `COc1ccc(Br)cc1/C=N/NC(=O)c1cc(OC)c(OC)c(OC)c1`, the inhibition is -3.85%. As for `COc1cc(C(=O)N/N=C/c2ccsc2C)cc(OC)c1OC`, the figure is 17.9%; as for `Cc1ccc(CCNC(=O)C2CCN(S(=O)(=O)c3ccc4nc5c(c(C(=O)O)c4c3)CCCC5)CC2)cc1`, -1.27%; as for `Cc1nc2ncnn2c(Nc2ccc3c(c2)OCCO3)c1C`, 6.9%. The same measure for `COc1ccc(NC(=O)COC(=O)CCC2CCCCC2)cc1`: 8.09%. On to `O=C(C1=COCCO1)N1CCN(c2nc3ccc([N+](=O)[O-])cc3s2)CC1`, for which the inhibition is 1.78%. As for `COc1ccc(Cl)c2sc(N3CCN(C(=O)C4=COCCO4)CC3)nc12`, the inhibition is 35.6%.

For `COc1ccc(NC(=O)COC(=O)/C=C/c2ccccc2[N+](=O)[O-])cc1OC`, the inhibition was 0.41%. As to `Cc1sc2ncn(CC(=O)N3CCN(c4ccccn4)CC3)c(=O)c2c1S(=O)(=O)N1CCCCC1`, the inhibition was -2.75%. For `FC(F)(F)c1ccc2c(c1)N(CCCN1CCN(CCCl)CC1)c1ccccc1S2`, the inhibition was 4.41%.

`CN1CCN(CCCN2c3ccccc3Sc3ccc(S(=O)(=O)N(C)C)cc32)CC1`: the inhibition was 7.63%. As to `CS(=O)(=O)c1ccc(Cl)c(NC(=O)C2CC(=O)N(Cc3ccco3)C2)c1` (centres undefined), the inhibition is 3.6%.

As to `S=C(NC1CCCC1)N1CCN(c2ccccn2)CC1`, the inhibition was -3.07%. In the case of `CC1=NN(C(=O)c2ccc(Cl)cc2)C(O)(c2ccccc2)C1` (centres undefined), the inhibition was 28%. Regarding `CC1=NN(C(=O)c2ccccc2)C(O)(c2ccc(Br)cc2)C1` (centres undefined), the inhibition is -3.64%.

In the case of `Cc1cccc(NC(=O)CNC(=O)c2sc3ccccc3c2Cl)n1`, the inhibition is -2.76%. As to `COc1ccc([C@@H]2CC=C(C(=O)O)[C@H](c3ccc(C(C)(C)C)cc3)N2S(=O)(=O)c2ccc(C)cc2)cc1OC`, the inhibition was 4.96%.

For `CCS(=O)(=O)c1ccc2c(c1)N(S(C)(=O)=O)CC(C(=O)NC1CC1)O2` (centres undefined), the inhibition was 0.09%. `O=C(O)Cn1c(=O)c(-c2ccccc2)nc2ccccc21`: the inhibition is -12.6%. Turning to `On1c(-c2ccccc2)nc2ccccc21`, the inhibition was 9.54%. Consider `N#Cc1ccccc1S(=O)(=O)N1CCN(CC(O)COc2ccccc2F)CC1` (centres undefined), for which the inhibition was 3.84%. Consider `N=C1C(c2ccccc2)=C(O)CN1c1cccc2ccccc12`, for which the inhibition was -2.85%. As for `CCOc1ccc(/C=C2\SC(=S)N(N3C(=O)C4CC4C3=O)C2=O)cc1` (centres undefined), the figure is -8.07%; as for `CCNC(=S)Nc1ccc2cn[nH]c2c1`, -5.21%; as for `CCc1ccc(NC(=S)Nc2ccc3cn[nH]c3c2)cc1`, 32%. As to `CCCCn1cnc2c(oc3ccccc32)c1=O`, the inhibition is -0.57%. As to `Nc1nn(S(=O)(=O)c2ccccc2)cc1-c1cccc([N+](=O)[O-])c1`, the inhibition is 1.89%.

As for `CN(C)[C@@H]1C(=O)C(C(N)=O)=C(O)[C@@]2(O)C(=O)C3=C(O)c4c(O)ccc(Cl)c4[C@@](C)(O)[C@H]3C[C@@H]12`, the inhibition was 5.01%. As for `CCOc1ccc(NC(=O)CCC(=O)Oc2ccc(C)cc2)cc1`, the figure is -3.3%.

`O=C(COC(=O)Cc1ccsc1)Nc1ccccc1`: the inhibition is -4.1%. As for `C=CCNC(=S)NNC(=O)c1csc(CC)c1`, the figure is -5.45%; as for `Cc1ccc(NC(=O)C(C)N=C2NS(=O)(=O)c3ccccc32)cc1F` (centres undefined), 11%; as for `CC(=O)N1CCN(c2ccc([N+](=O)[O-])cc2)CC1`, -5.3%. As for `CC(=O)N1CCN(c2ccc([N+](=O)[O-])c(-n3nc(C)cc3C)c2)CC1`, the figure is 1.6%; as for `CCOc1ccccc1OCC(=O)OCC(=O)c1c(N)n(CC(C)C)c(=O)n(C)c1=O`, 0.88%. Turning to `CC(=O)OCC(=O)C1CCC2C3CC=C4CC(O)CCC4(C)C3CCC12C` (centres undefined), the inhibition was -10.9%. Consider `CN(Cc1cccc(Cl)c1Cl)C(=O)c1cccc(S(=O)(=O)N2CCN(Cc3ccccc3)CC2)c1`, for which the inhibition was -12.3%. Consider `COc1cc(-c2c(C#N)c(=O)[nH]c3c2c(C)nn3-c2ccccc2)ccc1O`, for which the inhibition is 51.3%. `Cc1nn(-c2ccc(F)cc2)c2nc(N)c(C#N)c(-c3ccc(O)c(O)c3)c12`: the inhibition is 1.53%.

Consider `O=C1c2ccc([N+](=O)[O-])cc2S(=O)(=O)N1Cc1ccccc1`, for which the inhibition is -6.93%. For the compound `CCc1noc(C)c1C(=O)Nc1nc2ccc(F)cc2s1`, the inhibition is 68.5%.

For `CCc1noc(C)c1C(=O)Nc1nc(-c2cc(C)ccc2C)c(C)s1`, the inhibition was -0.88%.

`CC(=NCc1cccnc1)C1=C(O)c2ccccc2C1=O`: the inhibition was -1.08%. Turning to `CC(=NCc1ccc2c(c1)OCO2)c1c(O)[nH]c(=O)[nH]c1=O`, the inhibition was -12.3%.

Consider `CCn1c(=O)c2cc(C(=O)NCCC(C)C)sc2c2ccccc21`, for which the inhibition was 9.29%.

Turning to `O=C(Cn1nnc2ccccc21)c1cccc([N+](=O)[O-])c1`, the inhibition is -4.83%. The same measure for `CN(C(=O)c1ccc(-c2ccccc2)cc1)C1CCCCC1`: 53.6%; for `CCOc1ccc(NS(=O)(=O)c2ccc(C(=O)N(C)CC(=O)Nc3ccc(C)cc3)cc2)cc1`: 56.7%; for `CCCSc1ccc(-c2nn(-c3ccccc3)cc2/C=C(/C#N)C(=O)NCCCOC)cc1`: -1.57%. On to `CCSc1ccc(-c2nn(-c3ccccc3)cc2/C=C(/C#N)C(=O)NCCCOC)cc1`, for which the inhibition was 6.88%.
